Measurements reported in PubChem BioAssay (EPA / NIEHS).
Records with an inconclusive call do not appear. Active and inactive are the calls of the source. How the source made its calls: active means hit-call score of the fitted dose curve at least 0.9, where 1 is the maximum; inconclusive means response in the unintended direction; inactive means score below 0.9.

What was measured:
[1] = molecular target: human Phosphodiesterase 5 (PDE5), PDE5A (gene 8654) (UniProt O76074); test: NVS_ENZ_hPDE5: NovaScreen (NVS) Enzymatic Assay for human Phosphodiesterase 5 (PDE5) (AID 2283194)
Method in brief: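 Screening began in duplicate at 25 uM, with actives taken into concentration-response. Enzyme activity of recombinant PDE5 toward its substrate was measured at 1 h by fluorescence mobility-shift detection, relative to DMSO controls.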

[2] = molecular target: human Phosphodiesterase 10 (PDE10), PDE10A (gene 10846) (UniProt Q9Y233); test: NVS_ENZ_hPDE10: NovaScreen (NVS) Enzymatic Assay for human Phosphodiesterase 10 (PDE10) (AID 2283195)
Method in brief: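 Readout is fluorescence intensity following electrophoretic mobility-shift separation, 1 h after dosing of isolated PDE10A protein. Hits meeting a preset threshold at 25 uM went to concentration series (max 50 uM), analysed relative to DMSO.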

[3] = molecular target: Serine/threonine-protein phosphatase PP1-alpha catalytic subunit (Homo sapiens) (UniProt P62136); test: NVS_ENZ_hPPP1CA: NovaScreen (NVS) Enzymatic Assay for human Protein Phosphatase 1 Aatalytic subunit Alpha (PPP1CA) (AID 2283200)
Chain of Serine/threonine-protein phosphatase PP1-alpha catalytic subunit (Homo sapiens) (P62136 whole entry, looked up): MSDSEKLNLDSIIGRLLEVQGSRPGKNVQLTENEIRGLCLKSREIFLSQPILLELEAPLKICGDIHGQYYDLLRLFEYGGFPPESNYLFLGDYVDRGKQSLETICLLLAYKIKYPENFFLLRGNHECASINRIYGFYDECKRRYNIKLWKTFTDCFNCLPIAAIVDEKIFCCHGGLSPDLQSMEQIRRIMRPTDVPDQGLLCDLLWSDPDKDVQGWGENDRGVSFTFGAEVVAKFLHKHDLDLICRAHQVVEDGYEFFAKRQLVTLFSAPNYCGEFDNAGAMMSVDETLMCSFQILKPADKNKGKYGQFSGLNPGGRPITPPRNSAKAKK
Method in brief: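 Chemicals were first screened in duplicate at 25 uM, and those passing threshold (e.g. 30% inhibition) were run as concentration series to 50 uM. Cell-free recombinant protein, 1.33 h read, fluorescent substrate/product mobility-shift detection, normalised to DMSO.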

[4] = molecular target: Tyrosine-protein phosphatase non-receptor type 11 (Homo sapiens) (UniProt Q06124); test: NVS_ENZ_hPTPN11: NovaScreen (NVS) Enzymatic Assay for human Protein Tyrosine Phosphatase Non-receptor Type 11 (PTPN11) (AID 2283202)
Chain of Tyrosine-protein phosphatase non-receptor type 11 (Homo sapiens) (Q06124 whole entry, looked up): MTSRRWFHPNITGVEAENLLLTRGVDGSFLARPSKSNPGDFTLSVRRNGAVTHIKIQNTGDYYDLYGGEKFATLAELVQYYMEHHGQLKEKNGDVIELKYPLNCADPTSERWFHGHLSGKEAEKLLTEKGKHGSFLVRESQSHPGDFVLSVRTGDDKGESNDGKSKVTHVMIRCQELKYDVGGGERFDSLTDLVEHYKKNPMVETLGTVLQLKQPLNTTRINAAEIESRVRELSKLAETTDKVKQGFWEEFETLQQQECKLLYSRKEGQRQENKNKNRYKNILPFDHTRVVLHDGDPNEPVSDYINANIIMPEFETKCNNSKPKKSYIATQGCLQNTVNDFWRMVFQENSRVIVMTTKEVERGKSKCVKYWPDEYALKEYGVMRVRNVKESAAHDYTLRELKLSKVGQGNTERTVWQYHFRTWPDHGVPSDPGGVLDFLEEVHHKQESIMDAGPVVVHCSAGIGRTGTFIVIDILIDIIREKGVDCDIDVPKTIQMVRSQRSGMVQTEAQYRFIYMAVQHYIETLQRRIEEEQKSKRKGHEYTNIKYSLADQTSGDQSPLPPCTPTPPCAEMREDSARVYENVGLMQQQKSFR
Method in brief: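 Compounds first tested in duplicate at 25 uM; those reaching ~30% inhibition rerun in singleton concentration-response, top 50 uM. Phosphatase activity measured after 0.5 h by fluorescence with mobility-shift separation, relative to DMSO.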

[5] = molecular target: Tyrosine-protein phosphatase non-receptor type 14 (Homo sapiens) (UniProt Q15678); test: NVS_ENZ_hPTPN14: NovaScreen (NVS) Enzymatic Assay for human Protein Tyrosine Phosphatase Non-receptor Type 14 (PTPN14) (AID 2283206)
Method in brief: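 Fluorescent substrate turnover by recombinant human PTPN14 was measured 0.5 h after compound addition, with substrate and product separated by mobility shift. Single-point screening at 25 uM, then concentration-response up to 50 uM for chemicals meeting threshold (e.g., 30% inhibition).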

[6] = molecular target: human Protein Tyrosine Phosphatase Non-receptor Type 4 (PTPN4), PTPN4 (gene 5775) (UniProt P29074); test: NVS_ENZ_hPTPN4: NovaScreen (NVS) Enzymatic Assay for human Protein Tyrosine Phosphatase Non-receptor Type 4 (PTPN4) (AID 2283208)
Method in brief: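 Screened in duplicate at 25 uM, with hits then titrated to a top concentration of 50 uM. Recombinant Sf9-derived PTPN4 turnover was read by fluorescence with electrophoretic separation, 1.33 h after compound addition. DMSO served as baseline.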

[7] = molecular target: cAMP-dependent protein kinase catalytic subunit alpha (Homo sapiens) (UniProt P17612); test: NVS_ENZ_hPKA: NovaScreen (NVS) Enzymatic Assay for human Protein Kinase A (PKA) (AID 2283192)
Method in brief: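 Cell-free kinase activity read by fluorescence after mobility-shift separation of substrate and product, 1 h post-dosing. Single-concentration duplicate screen (25 uM) preceded singleton concentration series (top 50 uM); loss of signal versus DMSO.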

[8] = molecular target: human Protein Tyrosine Phosphatase Non-receptor Type 1 (PTPN1), PTPN1 (gene 5770) (UniProt P18031); test: NVS_ENZ_hPTPN1: NovaScreen (NVS) Enzymatic Assay for human Protein Tyrosine Phosphatase Non-receptor Type 1 (PTPN1) (AID 2283201)
Method in brief: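 Chemicals were first tested in duplicate at 25 uM, and those passing threshold went on to singleton concentration series topping at 50 uM. Recombinant enzyme, specific substrate, product separated by mobility shift, fluorescence read at 1.33 h; activity loss relative to DMSO.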

[9] = molecular target: Tyrosine-protein phosphatase non-receptor type 12 (Homo sapiens) (UniProt Q05209); test: NVS_ENZ_hPTPN12: NovaScreen (NVS) Enzymatic Assay for human Protein Tyrosine Phosphatase Non-receptor Type 12 (PTPN12) (AID 2283204)
Chain of Tyrosine-protein phosphatase non-receptor type 12 (Homo sapiens) (Q05209 whole entry, looked up): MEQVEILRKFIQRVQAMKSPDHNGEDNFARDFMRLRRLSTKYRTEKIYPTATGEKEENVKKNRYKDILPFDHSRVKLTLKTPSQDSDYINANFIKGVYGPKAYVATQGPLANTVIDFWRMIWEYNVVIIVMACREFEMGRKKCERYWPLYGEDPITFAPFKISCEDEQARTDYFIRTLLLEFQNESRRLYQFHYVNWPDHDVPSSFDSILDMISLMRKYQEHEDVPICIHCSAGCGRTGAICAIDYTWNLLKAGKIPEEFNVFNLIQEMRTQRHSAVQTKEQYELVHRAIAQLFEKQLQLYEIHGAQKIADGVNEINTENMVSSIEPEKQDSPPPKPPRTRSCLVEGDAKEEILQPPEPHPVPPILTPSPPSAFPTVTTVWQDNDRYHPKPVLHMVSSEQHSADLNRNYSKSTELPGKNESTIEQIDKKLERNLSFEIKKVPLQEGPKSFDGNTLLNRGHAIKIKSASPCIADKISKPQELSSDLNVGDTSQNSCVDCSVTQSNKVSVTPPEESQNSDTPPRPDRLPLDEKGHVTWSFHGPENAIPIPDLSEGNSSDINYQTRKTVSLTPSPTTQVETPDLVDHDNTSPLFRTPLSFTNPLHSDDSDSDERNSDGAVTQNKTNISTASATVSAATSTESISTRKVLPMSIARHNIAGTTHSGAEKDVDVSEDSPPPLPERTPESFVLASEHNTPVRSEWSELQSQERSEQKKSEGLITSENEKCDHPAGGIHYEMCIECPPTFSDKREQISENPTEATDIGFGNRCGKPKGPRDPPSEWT
Method in brief: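 Single-concentration duplicates (25 uM) preceded singleton concentration-response up to 50 uM for chemicals passing threshold. Cell-free recombinant PTPN12 activity was read 1.33 h after dosing via fluorescence after mobility-shift separation; loss of signal versus DMSO.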

[10] = molecular target: Tyrosine-protein phosphatase non-receptor type 13 (Homo sapiens) (UniProt Q12923); test: NVS_ENZ_hPTPN13: NovaScreen (NVS) Enzymatic Assay for human Protein Tyrosine Phosphatase Non-receptor Type 13 (PTPN13) (AID 2283205)
Method in brief: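 Screened first at a single 25 uM in duplicate; compounds passing the threshold (e.g. 30% inhibition) were rerun in concentration series, top 50 uM. Recombinant enzyme, fluorescent substrate, mobility-shift separation, 0.5 h read. Data fitted as inhibition relative to DMSO.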

[11] = molecular target: human Protein Tyrosine Phosphatase Non-receptor Type 9 (PTPN9), PTPN9 (gene 5780) (UniProt P43378); test: NVS_ENZ_hPTPN9: NovaScreen (NVS) Enzymatic Assay for human Protein Tyrosine Phosphatase Non-receptor Type 9 (PTPN9) (AID 2283209)
Chain of human Protein Tyrosine Phosphatase Non-receptor Type 9 (PTPN9), PTPN9 (gene 5780) (P43378 whole entry, looked up): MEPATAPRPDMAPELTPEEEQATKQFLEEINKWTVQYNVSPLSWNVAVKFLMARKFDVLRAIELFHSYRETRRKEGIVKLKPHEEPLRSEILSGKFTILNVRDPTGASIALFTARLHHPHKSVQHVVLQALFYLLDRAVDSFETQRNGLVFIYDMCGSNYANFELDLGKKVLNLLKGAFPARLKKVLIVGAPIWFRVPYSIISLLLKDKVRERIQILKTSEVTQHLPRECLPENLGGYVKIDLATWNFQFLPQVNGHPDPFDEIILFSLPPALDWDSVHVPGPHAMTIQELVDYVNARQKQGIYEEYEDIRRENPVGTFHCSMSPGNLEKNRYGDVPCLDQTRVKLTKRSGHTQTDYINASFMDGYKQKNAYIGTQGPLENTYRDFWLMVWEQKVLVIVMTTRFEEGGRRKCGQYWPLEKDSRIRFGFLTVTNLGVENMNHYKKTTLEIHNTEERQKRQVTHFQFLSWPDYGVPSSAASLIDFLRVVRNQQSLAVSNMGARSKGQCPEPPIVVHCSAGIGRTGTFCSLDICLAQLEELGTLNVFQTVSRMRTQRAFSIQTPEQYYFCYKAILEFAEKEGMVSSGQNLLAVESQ
Method in brief: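 Sf9-expressed enzyme in a cell-free assay, fluorescence read 1.33 h after dosing with mobility-shift separation of substrate and product. Tested at 25 uM in duplicate, then up to 50 uM; signal loss versus DMSO.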

[12] = molecular target: human Protein Tyrosine Phosphatase Receptor Type B (PTPRB), PTPRB (gene 5787) (UniProt P23467); test: NVS_ENZ_hPTPRB: NovaScreen (NVS) Enzymatic Assay for human Protein Tyrosine Phosphatase Receptor Type B (PTPRB) (AID 2283211)
Method in brief: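 Recombinant human PTPRB with a fluorescent substrate, product separated by electrophoretic mobility shift; read 1 h after dosing. Primary screen in duplicate at 25 uM; actives then retested in concentration series; loss of signal versus DMSO.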

[13] = molecular target: human Protein Tyrosine Phosphatase Receptor Type F (PTPRF), PTPRF (gene 5792) (UniProt P10586); test: NVS_ENZ_hPTPRF: NovaScreen (NVS) Enzymatic Assay for human Protein Tyrosine Phosphatase Receptor Type F (PTPRF) (AID 2283213)
Method in brief: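 Cell-free fluorescence enzyme assay with recombinant protein and substrate; product separated by electrophoretic mobility shift. Read 1 h after dosing, single 25 uM duplicate screen, then concentration-response up to 50 uM; loss of signal vs DMSO.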

[14] = molecular target: human Protein Tyrosine Phosphatase Receptor Type M (PTPRM), PTPRM (gene 5797) (UniProt P28827); test: NVS_ENZ_hPTPRM: NovaScreen (NVS) Enzymatic Assay for human Protein Tyrosine Phosphatase Receptor Type M (PTPRM) (AID 2283215)
Chain of human Protein Tyrosine Phosphatase Receptor Type M (PTPRM), PTPRM (gene 5797) (P28827 whole entry, looked up): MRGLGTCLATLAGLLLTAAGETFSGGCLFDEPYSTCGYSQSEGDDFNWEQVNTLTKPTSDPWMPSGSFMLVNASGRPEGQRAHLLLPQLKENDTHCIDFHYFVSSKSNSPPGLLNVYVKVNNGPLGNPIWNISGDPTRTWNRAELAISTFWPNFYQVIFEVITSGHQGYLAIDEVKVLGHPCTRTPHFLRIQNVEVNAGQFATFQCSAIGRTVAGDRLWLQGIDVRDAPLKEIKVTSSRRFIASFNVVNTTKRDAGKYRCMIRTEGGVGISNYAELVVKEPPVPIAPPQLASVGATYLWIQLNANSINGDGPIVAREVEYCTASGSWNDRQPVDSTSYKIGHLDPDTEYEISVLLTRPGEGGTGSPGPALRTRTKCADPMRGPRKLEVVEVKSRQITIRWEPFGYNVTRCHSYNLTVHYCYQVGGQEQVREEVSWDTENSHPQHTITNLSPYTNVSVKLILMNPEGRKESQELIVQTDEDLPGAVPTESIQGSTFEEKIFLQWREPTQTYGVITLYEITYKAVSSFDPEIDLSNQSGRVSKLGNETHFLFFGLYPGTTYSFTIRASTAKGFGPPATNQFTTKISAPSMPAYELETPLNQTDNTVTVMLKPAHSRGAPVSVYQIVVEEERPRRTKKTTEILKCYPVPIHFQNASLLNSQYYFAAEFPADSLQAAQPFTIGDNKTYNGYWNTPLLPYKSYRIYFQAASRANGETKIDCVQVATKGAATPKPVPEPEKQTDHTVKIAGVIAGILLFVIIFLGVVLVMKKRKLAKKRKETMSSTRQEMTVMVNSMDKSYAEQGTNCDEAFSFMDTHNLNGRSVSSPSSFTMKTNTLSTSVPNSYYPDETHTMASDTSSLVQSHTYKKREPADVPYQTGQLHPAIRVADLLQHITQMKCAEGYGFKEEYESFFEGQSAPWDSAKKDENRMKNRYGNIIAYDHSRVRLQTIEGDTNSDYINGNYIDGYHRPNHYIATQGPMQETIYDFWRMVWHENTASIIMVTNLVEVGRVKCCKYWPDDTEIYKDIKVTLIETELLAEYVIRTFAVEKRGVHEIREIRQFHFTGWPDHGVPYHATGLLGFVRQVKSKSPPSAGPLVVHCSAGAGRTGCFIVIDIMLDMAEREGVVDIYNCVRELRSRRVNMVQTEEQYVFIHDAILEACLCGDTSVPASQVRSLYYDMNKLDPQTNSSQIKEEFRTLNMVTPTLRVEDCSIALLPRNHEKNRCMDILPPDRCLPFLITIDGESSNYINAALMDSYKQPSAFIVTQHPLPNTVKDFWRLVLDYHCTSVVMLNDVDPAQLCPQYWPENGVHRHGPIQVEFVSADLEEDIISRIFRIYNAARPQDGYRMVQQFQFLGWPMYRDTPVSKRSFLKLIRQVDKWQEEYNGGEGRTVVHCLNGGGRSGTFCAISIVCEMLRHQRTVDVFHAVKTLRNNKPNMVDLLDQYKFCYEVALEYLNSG
Method in brief: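 Read-out is fluorescence after electrophoretic separation of substrate and product, taken 1.33 h post-dosing with recombinant enzyme. Compounds screened at 25 uM in duplicate, then concentration series for actives; activity as signal loss relative to DMSO.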

[15] = molecular target: human Protein Tyrosine Phosphatase Non-receptor Type 6 (PTPN6), PTPN6 (gene 5777) (UniProt P29350); test: NVS_ENZ_hPTPN6: NovaScreen (NVS) Enzymatic Assay for human Protein Tyrosine Phosphatase Non-receptor Type 6 (PTPN6) (AID 2283210)
Chain of human Protein Tyrosine Phosphatase Non-receptor Type 6 (PTPN6), PTPN6 (gene 5777) (P29350 whole entry, looked up): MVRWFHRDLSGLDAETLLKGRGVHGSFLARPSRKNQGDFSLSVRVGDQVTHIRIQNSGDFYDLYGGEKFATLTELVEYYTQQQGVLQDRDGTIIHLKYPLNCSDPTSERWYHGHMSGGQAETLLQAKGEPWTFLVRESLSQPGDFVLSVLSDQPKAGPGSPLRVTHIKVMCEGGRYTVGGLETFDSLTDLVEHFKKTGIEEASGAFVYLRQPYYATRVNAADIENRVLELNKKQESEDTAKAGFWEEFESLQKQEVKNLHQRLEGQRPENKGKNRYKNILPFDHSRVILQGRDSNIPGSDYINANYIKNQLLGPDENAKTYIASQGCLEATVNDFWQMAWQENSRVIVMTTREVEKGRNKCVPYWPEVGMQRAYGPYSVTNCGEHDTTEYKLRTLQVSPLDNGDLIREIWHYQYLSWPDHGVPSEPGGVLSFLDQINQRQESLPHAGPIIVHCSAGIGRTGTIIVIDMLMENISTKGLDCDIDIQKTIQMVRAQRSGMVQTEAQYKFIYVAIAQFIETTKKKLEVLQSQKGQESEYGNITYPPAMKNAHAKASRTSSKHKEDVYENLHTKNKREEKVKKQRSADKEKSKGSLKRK
Method in brief: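 Recombinant human PTPN6 from SF9 cells, enzyme activity followed by fluorescence after mobility-shift separation of substrate and product at 1.33 h. Chemicals first tested at a single 25 uM in duplicate, then confirmed across concentration series; loss of signal relative to DMSO.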

[16] = molecular target: human Protein Phosphatase, Mg2+/Mn2+ Dependent 1A (PPM1A), PPM1A (gene 5494) (UniProt P35813); test: NVS_ENZ_hPPM1A: NovaScreen (NVS) Enzymatic Assay for human Protein Phosphatase, Mg2+/Mn2+ Dependent 1A (PPM1A) (AID 2283198)
Chain of human Protein Phosphatase, Mg2+/Mn2+ Dependent 1A (PPM1A), PPM1A (gene 5494) (P35813 whole entry, looked up): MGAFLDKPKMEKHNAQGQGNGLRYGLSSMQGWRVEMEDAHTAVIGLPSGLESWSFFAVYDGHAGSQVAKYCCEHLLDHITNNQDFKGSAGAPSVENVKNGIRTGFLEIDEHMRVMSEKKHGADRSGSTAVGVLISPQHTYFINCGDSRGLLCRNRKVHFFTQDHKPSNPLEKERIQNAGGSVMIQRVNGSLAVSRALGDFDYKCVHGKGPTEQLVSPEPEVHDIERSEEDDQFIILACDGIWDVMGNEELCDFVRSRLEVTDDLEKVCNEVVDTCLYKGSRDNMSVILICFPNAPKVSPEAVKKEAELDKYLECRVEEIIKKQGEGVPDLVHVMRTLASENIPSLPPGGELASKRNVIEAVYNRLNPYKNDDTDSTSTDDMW
Method in brief: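 Primary screen in duplicate at 25 uM, with actives then titrated to a maximum of 50 uM. Recombinant PPM1A dephosphorylation of fluorescent substrate measured at 1 h, with substrate and product separated by mobility shift; inhibition fitted against DMSO.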

[17] = molecular target: human Rho Associated Coiled-coil Containing Protein Kinase 1 (ROCK1), ROCK1 (gene 6093) (UniProt Q13464); test: NVS_ENZ_hROCK1: NovaScreen (NVS) Enzymatic Assay for human Rho Associated Coiled-coil Containing Protein Kinase 1 (ROCK1) (AID 2283214)
Method in brief: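 Compounds first run in duplicate at 25 uM against recombinant human ROCK1, then followed in concentration series. Kinase activity was read 1 h post-dosing by fluorescence with mobility-shift separation, as signal loss relative to DMSO.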

[18] = molecular target: human Phosphoinositide 3-kinase alpha (PI3Ka), PIK3CA (gene 5290) (UniProt P42336); test: NVS_ENZ_hPI3Ka: NovaScreen (NVS) Enzymatic Assay for human Phosphoinositide 3-kinase alpha (PI3Ka) (AID 2283196)
Method in brief: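 Enzyme activity as fluorescence after mobility-shift separation of substrate and product, 1 h reaction, recombinant human PI3Kα; concentration-response to 50 uM max for chemicals passing a 25 uM duplicate screen.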

Question: How did the outcome [1] turn out when `Nc1nc2ncc(CNc3ccc(C(=O)N[C@@H](CCC(=O)O)C(=O)O)cc3)nc2c(=O)[nH]1` was run?
Answer: The outcome was “inactive”.

Question: And the outcome [2]?
Answer: Its outcome is “inactive”.

Question: And the AC50 [3]?
Answer: The AC50 was 8.97 µM (active).

Question: What about the AC50 [4] of the same compound?
Answer: The AC50 was 30.2 µM (active).

Question: What about the AC50 [5] of the same compound?
Answer: The AC50 was 14.9 µM (active).

Question: And the AC50 [6]?
Answer: The AC50 was 41.9 µM (active).

Question: Which results are given for `CN(C)c1ccc(N=NS(=O)(=O)O)cc1`?
Answer: outcome [7]: inactive; outcome [1]: inactive; outcome [8]: inactive; AC50 [9]: 12.5 µM (active); AC50 [10]: 16.4 µM (active); outcome [11]: inactive; outcome [12]: inactive; outcome [13]: inactive; outcome [14]: inactive

Question: `CC(C)=CCC/C(C)=C/CO` was tested. Which outcome [11] did it give?
Answer: Its outcome is “inactive”.

Question: How did the AC50 [1] turn out when `CC/C(=C\C(=N/O)C(N)=O)C(C)[N+](=O)[O-]` (centres undefined) was run?
Answer: Its AC50 is 40.1 µM (active).

Question: With `CN(C)c1ccc(Cc2ccc(N(C)C)cc2)cc1` as the compound, how does the outcome [7] read?
Answer: Its outcome is “inactive”.

Question: And the outcome [11]?
Answer: Its outcome is “inactive”.

Question: And the outcome [15]?
Answer: The outcome was “inactive”.

Question: Which AC50 [9] does the source give for `CCC(C)(C)C(=O)O[C@H]1C[C@@H](C)C=C2C=C[C@H](C)[C@H](CC[C@@H]3C[C@@H](O)CC(=O)O3)[C@H]21` here?
Answer: Its AC50 is 33.5 µM (active).

Question: How did the outcome [15] turn out when `CC(C)CCCCCCCOC(=O)CCCCC(=O)OCCCCCCCC(C)C` was run?
Answer: Its outcome is “inactive”.

Question: Which outcome [11] does the source give for `O=C1OC(=O)C2C3C=CC(C3)C12` (centres undefined) here?
Answer: The outcome was “inactive”.

Question: What about the outcome [15] of the same compound?
Answer: Its outcome is “inactive”.

Question: How did the outcome [16] turn out when `Cc1ccc(C)c(O)c1` was run?
Answer: The outcome was “inactive”.

Question: With `CC(C)=CCCC(C)CCO` (centres undefined) as the compound, how does the outcome [1] read?
Answer: The outcome was “inactive”.

Question: For `COC(=O)c1c(Cl)c(Cl)c(C(=O)OC)c(Cl)c1Cl`, which outcome [17] is on record?
Answer: Its outcome is “inactive”.

Question: With `COc1ccc2sc(C(=O)Nc3nnn[nH]3)c(OC(C)C)c2c1` as the compound, how does the AC50 [7] read?
Answer: Its AC50 is 13.2 µM (active).

Question: What about the AC50 [1] of the same compound?
Answer: The AC50 was 0.476 µM (active).

Question: And the AC50 [18]?
Answer: The AC50 was 0.192 µM (active).

Question: What about the AC50 [17] of the same compound?
Answer: The AC50 was 7.67 µM (active).

Question: With `O=P(OC(CCl)CCl)(OC(CCl)CCl)OC(CCl)CCl` as the compound, how does the outcome [14] read?
Answer: Its outcome is “inactive”.

Question: With `O=c1n(CC2CO2)c(=O)n(CC2CO2)c(=O)n1CC1CO1` (centres undefined) as the compound, how does the outcome [3] read?
Answer: The outcome was “inactive”.

Question: And the outcome [11]?
Answer: The outcome was “inactive”.

Question: And the outcome [15]?
Answer: The outcome was “inactive”.

Question: How did the outcome [16] turn out when `O=c1[nH]c2ccc(S(=O)CCN3CCC(Cc4ccc(F)cc4)CC3)cc2o1` (centres undefined) was run?
Answer: The outcome was “inactive”.

Question: With `CCCCCCCCCCCCc1ccccc1` as the compound, how does the outcome [8] read?
Answer: Its outcome is “inactive”.

Question: With `O=C(CCCCCCCCc1cccnc1)N1CCC(C=C(c2ccccc2)c2ccccc2)CC1` as the compound, how does the outcome [4] read?
Answer: The outcome was “inactive”.

Question: For `CC(C)(O)c1coc(S(=O)(=O)NC(=O)Nc2c3c(cc4c2CCC4)CCC3)c1`, which outcome [16] is on record?
Answer: Its outcome is “inactive”.
